High-throughput results: PubChem BioAssay, National Center for Advancing Translational Sciences (NCATS)
DT40 TDP1 CPT = DT40-hTDP1 cell growth loss with CPT. Potency, µM (doses to about 46.2 µM), inactives show at the top dose activity change, negative = growth inhibition, most hits filed as inhibitors. chicken DT40 Tdp1-/-;hTDP1 cells + 20 nM CPT, ATP luminescence, 48 h. actives 12% (n = 420,000); also: % is scaled to controls: 0 for no effect and ±100 for the full control effect; nearly all actives have a fitted effect of over 55% in size
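Chicken DT40 Tdp1-/- cells stably complemented with human TDP1 were seeded at 400 cells/well in medium containing 20 nM camptothecin, exposed to pin-transferred compounds, and grown at 37 °C for at least 48 hr. Viability was read as ATP luminescence.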
HT1080 IDH1KD tx = toxicity to HT-1080 IDH1 knockdown cells (counter line); HT-1080 IDH1 knockdown viability, ATP luminescence, 48 h; Potency, µM (doses to about 46.1 µM), for the others: at the top dose activity, negative = toxicity, actives largely listed as cytotoxic; actives 2% (n = 360,000); AID 686971;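 also: 0% = DMSO wells and -100% = cell-free medium wells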
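In this qHTS, HT-1080 cells depleted of IDH1 are exposed for 48 h at 37 °C to compound titrations. Toxicity is scored from CellTiter-Glo luminescence, with DMSO as full viability and medium alone as none.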
TGFb inhibitor = inhibitors of TGF-b signaling; actives 1.2% (n = 410,000); Potency, µM (highest dose often 46.1 µM), for inactives: at the top dose activity, negative = inhibition, most hits filed as inhibitors; AID 588855; HepG2 CAGA-GFP TGF-b/SMAD3 reporter, GFP fluorescence, 18 h; TGF-beta stimulated, 500 pg/mL final; also: % is scaled to controls: 0 for no effect and ±100 for the full control effect; nearly all actives have a fitted effect of over 65% in size
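Cell-based qHTS in HEPG2 carrying a CAGA-GFP Smad reporter; compounds added before 500 pg/mL final TGF-beta, 18 h incubation at 37 degrees C, GFP fluorescence quantified per cell by imaging cytometry.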
HepG2 tox = kills HepG2 cells in TGF-b inhibitor counter-screen. actives 0.76% (n = 410,000). HepG2 CAGA-GFP viability, ATP luminescence, 18 h. AID 588856. Potency, µM (series often up to 46.1 µM), inactives show at the top dose activity change, negative = cytotoxicity, usual class: cytotoxic
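HepG2 CAGA-GFP cells (1000/well, DMEM with 1% FBS) received compound, then TGF-beta at 500 pg/mL final, and were incubated 18 hours at 37 degrees C. Viability was read by CellTiter-Glo luminescence. Media-only wells were set as complete cell-killing and DMSO as no toxicity.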
HT1080NT lethal = kills 2HG-producing HT-1080-NT fibrosarcoma cells; AID 686970; Potency, µM (titrated, usually from 46.1 µM), for the others: at the top dose activity, negative = less viability, usual class: cytotoxic; actives 1.6% (n = 360,000); HT-1080-NT fibrosarcoma viability, CellTiter-Glo ATP luminescence, 48 h;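 also: NT is the 2HG producing partner of a matched IDH1 knockdown line; 0% = DMSO-treated cells and -100% = media-only wells without cells; nearly all actives have a fitted effect of over 55% in size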
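HT-1080-NT fibrosarcoma cells (2HG-overproducing), 750 cells/well in RPMI with 5% FBS, dosed after 2 h and incubated 48 h at 37C. CellTiter-Glo luminescence normalized to DMSO and no-cell wells; concentration-response curves fitted and classed.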
TDP1 cell noCPT = qHTS for Inhibitors of human tyrosyl-DNA phosphodiesterase 1 (TDP1): qHTS in cells in absence of CPT. DT40 Tdp1-/- hTDP1 cells, no CPT, ATP luminescence, 48 h. Potency, µM (top dose mostly 46.2 µM), for the others: at the top dose activity change, negative = growth inhibition, most hits filed as inhibitors. actives 15% (n = 420,000); also: % is scaled to controls: 0 for no effect and ±100 for the full control effect; nearly all actives have a fitted effect of over 55% in size
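No-CPT arm: Tdp1-/-;hTDP1 DT40 cells (400/well) plus compounds, incubated ≥48 hr at 37 °C. Readout CellTiter-Glo luminescence.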
Active calls of the source: *; u = inconclusive; x = no result shown; [ ] = dose if it differs, or a comment. Most compounds without a hit are left out; they make up all but 17% or so of the library. Calls follow the shape of the dose curve; as a rule, active = well fitted curve in the direction sought with a large enough effect; inconclusive = small, poorly fitted or top-dose-only effect, or another doubt; inactive = no such curve, though single readings can be large; an effect the other way counts as inactive or inconclusive. Potency is read from the fitted curve at half-maximal effect.

SMILES | DT40 TDP1 CPT | HT1080 IDH1KD tx | TGFb inhibitor | HepG2 tox | HT1080NT lethal | TDP1 cell noCPT
O=C(Nc1ccc(Cl)cc1)Nc1nnc(CSCc2ccccc2Cl)s1 | 16.4µM* | -0.3% | u | 5.8% | 3.6% | 11.6µM*
O=C(NC1CCCCC1)c1cnn2c1NC(=C1CC1)C=C2C(F)F | u | x | -10.7% | -5.2% | x | u
Cc1cccc(C(=O)N2CCCC(CCC(=O)N3CCN(c4ccccn4)CC3)C2)c1 (configuration not stated) | u | 0.0% | 0.0% | -9.0% | -0.9% | u
CCOC(=O)N1CCN(C(=O)C2COc3ccccc3O2)CC1 (configuration not stated) | -0.5% | 15.2% | -10.3% | -0.2% | 22.8% | -11.9%
O=C(N/N=C/C(Br)=C/c1ccccc1)c1cc(-c2ccco2)[nH]n1 | 6.51µM* | u | 6.3% | -19.9% | u | 8.2µM*
CCC(=O)c1ccc(OCc2ccccc2)c(OC)c1 | 13.9% | 6.1% | -28.4% | 0.8% | 5.3% | u
CCC1(O)CC(c2ccccc2)=NN1C(=O)c1ccccc1F (configuration not stated) | 0.6% | 4.4% | -3.7% | 10.9% | 7.0% | -11.6%
Cc1c(NC(=O)c2cc(Br)ccc2Cl)cccc1-n1cnnn1 | -7.8% | 8.5% | 9.4% | 1.9% | -9.1%[9.24 µM] | -5.8%
Cc1ccc(CNC(=O)CN(c2cccc(C)c2C)S(=O)(=O)c2ccccc2)cc1 | 16.4µM* | x | u | -13.2% | x | 16.4µM*
Cc1ccc(NC(=O)Nc2nnc(N(CC(C)C)CC(C)C)s2)cc1Cl | 9.2µM* | x | x | 3.5% | x | 16.4µM*
O=C(Cn1cnc2ccccc21)N/N=C/C(Br)=C/c1ccccc1 | 6.51µM* | u | u | -58.1% | u | 23.1µM*
CC1(C(=O)Nc2ccc3c(c2)OCCO3)CCN1C(=O)c1ccco1 (configuration not stated) | -41.6% | 19.0% | 10.2% | -4.0% | u | -11.0%
COc1ccc(NC(=O)c2ccc(S(=O)(=O)N3CCCCC3)cc2)cc1OC | u | -2.0% | -1.8% | -7.4% | -8.1%[9.24 µM] | u
Cc1csc(NC(=O)c2ccco2)n1 | -0.3% | 16.6% | 14.6% | -0.3% | -0.7% | -16.6%
CN(CC(=O)Nc1ccc(Cl)cc1)CC(=O)Nc1ccc(C(N)=O)cc1 | -16.1% | -12.1% | -8.7% | -15.6% | -20.3% | -18.3%
Cc1ccc(F)cc1-c1cc(C(=O)NCc2cc(C(F)(F)F)cc(C(F)(F)F)c2)[nH]n1 | 29.1µM* | u | -15.1% | -34.9% | u | u
CC(C)NC(=O)C1(C)CCCN1Cc1ccccc1C#N (configuration not stated) | u | 24.3% | -2.0% | -1.3% | 54.1% | u
CCc1ccc(Nc2cc(=O)n(C3CCCCC3)c(=O)[nH]2)cc1 | u | u | u | -19.9% | u | -71.9%
CC(C)(C)S(=O)N1Cc2cc(C(=O)N[C@@H]3CCN(Cc4ccccc4)C3)nc(-c3cccc(-c4cc5ccccc5o4)c3)c2[C@@H]1CCO (some centres not stated) | u | u | u | -32.7% | u | 23.1µM*
Cc1ccnc(NC(=O)c2c(-c3ccccc3Cl)noc2C)c1 | u | 3.0% | -4.5% | -14.5% | 8.7% | -27.6%
COc1cc2c(NC3CCN(C)CC3)nc(N3CCCN(C)CC3)nc2cc1OCCN(C)C | 11.2µM* | -1.1% | x | x | 2.7% | 11.2µM*
COc1ccc(C(=O)Oc2ccc(F)cc2C(=O)/C=C/c2ccc(OC)c(OC)c2)cc1 | 14.6µM* | u | 0.0% | -11.8% | u | 13µM*
Cc1ccc(CCNC(=O)c2cc3cc4cc(C)ccc4nc3s2)cc1 | -7.6% | x | 3.1% | -0.9% | x | -7.4%
COc1ccc(Cn2c(=O)[nH]c3cc(C(=O)N4CCN(c5ccccn5)CC4)ccc3c2=O)cc1 | 14.6µM* | 3.6% | 12.3% | -25.6% | 1.7% | 23.1µM*
CCN(CC)C(CNS(=O)(=O)c1ccc(Cl)cc1)c1ccccc1 (configuration not stated) | -3.2% | 2.4% | -16.3% | -24.0% | -5.9% | -23.1%
SMILES | DT40 TDP1 CPT | HT1080 IDH1KD tx | TGFb inhibitor | HepG2 tox | HT1080NT lethal | TDP1 cell noCPT
CC(=O)c1ccc(NC(=O)c2noc3c2CSc2ccccc2-3)cc1 | 14.6µM* | x | -0.3% | -10.8% | x | 9.2µM*
COc1ccc(C2=NOC(Cn3nc(-c4ccccc4)cc3C(=O)NCc3ccccc3OC)C2)cc1 (configuration not stated) | 11.6µM* | 9.2% | -5.8% | 1.9% | 1.2% | 10.3µM*
Cc1sc(NC(=O)c2ccccc2)c(C(c2ccccn2)N2CCN(CCO)CC2)c1C (configuration not stated) | 10.3µM* | -28.5% | -3.8% | -23.1% | -23.3% | 9.2µM*
COc1ccc(S(=O)(=O)c2c(C(=O)c3ccc(C)c(C)c3)cnc3ccc(C)cc23)cc1 | 7.31µM* | x | 1.1% | 3.0% | x | 6.51µM*
O=C(Cc1ccc(Br)cc1)N1CCN(C(=O)c2ccco2)CC1 | -16.2% | 7.4% | 13.2% | 14.5% | 23.1% | 1.3%
Cn1nc(C2CC2)cc1NC(=O)C1(C)CCN1C(=O)CCc1ccccc1 (configuration not stated) | -25.1% | 12.4% | 6.8% | 9.3% | 23.5% | -20.4%
CN(C)c1ccc(NC(=O)c2ccc(COc3cccc(Cl)c3)o2)cc1 | 20.6µM* | -10.9% | -29.0% | -7.5% | -14.3% | u
Cc1onc(-c2ccccc2Cl)c1C(=O)OCC(=O)N1CCN(c2ccccc2)CC1 | u | -8.3% | -3.7% | 0.9% | 7.1% | 16.4µM*
CCNC(=O)C1(C)CCN1CCC(=O)c1ccc(C)cc1 (configuration not stated) | 20.6µM* | 14.9% | -18.9% | 2.1% | 14.1% | 16.4µM*
Cc1ccnc(NC(=O)CN(C)S(=O)(=O)c2cccc3nsnc23)c1 | u | 2.8% | -10.6% | 4.0% | 5.5% | 7.31µM*
COc1ccc(-c2cccc(-c3cc(=O)oc4ccc(C(C)(C)C)cc34)c2)cc1 | u | 1.6% | -28.2% | -30.5% | -0.5% | u
Cc1cccc(NC(=O)c2ccc(C(=O)Nc3cccc(C)c3)nc2)c1 | 2.59µM* | 20.6µM* | u | -18.9% | u | 16.4µM*
CC[C@@H](C)[C@H]1O[C@]2(CC[C@@H]1C)C[C@@H]1C[C@H](C/C=C(/C)[C@H](O[C@@H]3C[C@H](OC)[C@H](O[C@@H]4C[C@H](OC)[C@@H](O)[C@H](C)O4)[C@H](C)O3)[C@@H](C)/C=C\C=C3CO[C@@H]4[C@H](O)C(C)=C[C@@H](C(=O)O1)[C@]34O)O2 (tested in a mixture with another compound) | 11.9µM* | x | x | x | x | u
O=C1OCC(O)=C1Cc1ccccc1 | -23.7% | 5.3% | -18.3% | -12.9% | 8.4% | u
